This note sets out measurements from PubChem BioAssay (Tox21).

Results filed as inconclusive are left out. A call without a number means that no potency is given here. Values without a mark were called inactive. The source made the active and inactive calls. The call rests on the fitted dose curve; in most records, active means well fitted inhibition curve with a large enough effect in the repeat runs; inconclusive means weak or mixed curves; inactive means no such curve, though single readings can be large or run the other way.
Potency means the concentration at half of the fitted maximal effect.

Sequence of Cytochrome P450 2C9 (Homo sapiens) (P11712 whole entry, looked up): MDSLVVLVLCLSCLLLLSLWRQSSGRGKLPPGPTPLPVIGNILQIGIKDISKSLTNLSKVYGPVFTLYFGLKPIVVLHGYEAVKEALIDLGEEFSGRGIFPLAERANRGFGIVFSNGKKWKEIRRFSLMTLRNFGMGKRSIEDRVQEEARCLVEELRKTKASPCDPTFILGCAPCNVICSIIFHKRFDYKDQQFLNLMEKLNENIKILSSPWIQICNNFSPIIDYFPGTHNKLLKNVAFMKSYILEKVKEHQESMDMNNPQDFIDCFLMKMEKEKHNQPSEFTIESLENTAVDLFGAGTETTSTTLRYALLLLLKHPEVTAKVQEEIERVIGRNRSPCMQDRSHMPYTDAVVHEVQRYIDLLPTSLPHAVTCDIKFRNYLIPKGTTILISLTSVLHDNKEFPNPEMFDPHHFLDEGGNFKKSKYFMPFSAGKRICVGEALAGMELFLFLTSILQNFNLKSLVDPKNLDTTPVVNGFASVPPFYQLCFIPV

This assay concerns the target Cytochrome P450 2C9 (Homo sapiens) (UniProt P11712). The assay is described as follows: Cytochrome P450 Family 2 Subfamily C Member 9 (CYP2C9) small molecule antagonists: luciferase reporter qHTS assay (AID 1671198). Further: nearly all actives have a fitted effect of over 50% in size. The conditions noted are these: P450-Glo CYP2C9 enzyme assay, luciferin luminescence; series mostly up to 115 µM. From the text:
U.S. Tox21 Program National Center for Advancing Translational Sciences [NCATS] U.S. Environmental Protection Agency [EPA] National Institutes of Environmental Health Sciences [NIEHS] National Toxicology Program [NTP] U.S. Food and Drug Administration [FDA] Tox21 Assay Overview: Cytochrome P450 (CYP) enzymes are membrane-bound hemeproteins that play a key role in metabolism of drugs and xenobiotics. Evaluation of the effect of chemicals on CYP isozymes is useful to minimize the adverse drug reactions and toxicities in drug development process. Tox21 chemicals were tested for their effect on CYP enzyme activities by using P450-Glo (TM) screening systems (Promega Corporation, Madison, WI). These systems provide a luminescent method containing proluciferin substrates and are converted to luciferin products by CYP isozymes. The luciferin products formed are detected with a luciferin detection reagent, and the amount of light produced is proportional to CYP activity. P450-Glo (TM) CYP2C9 screening system (Catalog. No. V9790) was used to detect the compounds that interfere in CYP2C9 activity.
Tox21 Assay Protocol Summary: Two ul of enzyme-substrate mix was dispensed into medium binding white/solid 1536-well plates (Greiner Bio-One North America Inc., Monroe, NC) using a BioRaptr Flying Reagent Dispenser (FRD, Beckman Coulter, Brea, CA). […] The assay plates were incubated at room temperature for 10 min. Then 2 ul of NADPH regeneration solution was added to each well of the assay plates using an FRD and incubated at 37C for 1 h. The reaction was stopped by adding 4 ul of detection reagent using an FRD and after 20 min incubation at room temperature the luminescence signal was measured using a ViewLux plate reader (Perkin Elmer, Shelton, CT). Data were expressed as relative luminescence units.
A general note: In a reporter assay the amount or activity of a reporter protein is the signal.
For the molecule `Cc1c(Cl)cccc1Nc1ccccc1C(=O)O`, the Potency was 17.4 µM (active).
As for `O=C(OCCOCCOCCOC(=O)c1ccccc1)c1ccccc1`, the Potency result is “inactive”.
On the same count and under the same terms, with `FC(F)(Cl)C(F)(Cl)Cl` the entry was “inactive”; with `CCOc1ccc2c(c1)C(C)CC(C)(C)N2` (stereo not given), 14.2 µM (active); with `CCN(CCCCOC(=O)c1ccc(OC)c(OC)c1)C(C)Cc1ccc(OC)cc1` (stereo not given), “inactive”.
Consider `C=CC(C)CCC=C(C)C` (stereo not given), for which the Potency result was “inactive”.
`CCOC(OCC)OCC`: the Potency entry was “inactive”.
The same measure, in the same setting: with `Cc1ccccc1CCO` the entry was “inactive”.
On the same count and under the same terms, the value for `CCCCOC(=O)CC#N` was 7.44 µM (active).
On the same count and under the same terms, with `OCCOc1cccc(OCCO)c1` the entry was “inactive”; with `COc1ccc(C(=O)Nc2ccccc2)cc1[N+](=O)[O-]`, 35.9 µM (active); with `OCC(O)c1ccccc1` (stereo not given), “inactive”.
On to `O=C(Cl)c1ccc(F)c(Cl)c1`, for which the Potency entry was “inactive”.
Still for that read-out and setting: with `O=C(O)c1cccc(C(=O)O)c1C(=O)O` the entry was “inactive”; with `CC(CC(C#N)(c1ccccc1)C(C)C)N(C)C` (stereo not given), “inactive”; with `O=C(Cl)c1cc(Cl)cc(Cl)c1`, “inactive”.
On the same count and under the same terms, with `O=[N+]([O-])c1cccc(I)c1` the entry was “inactive”; with `COc1cccc([C@H](O)C2CCN(CCc3ccc(F)cc3)CC2)c1OC`, “inactive”; with `C=C[Si]1(C)O[Si](C)(C=C)O[Si](C)(C=C)O[Si](C)(C=C)O1` (stereo not given), “inactive”.
As for `CC(C)(C)N`, the Potency entry is “inactive”.
On the same count and under the same terms, with `O=C(O)c1ccc2cc(O)ccc2c1` the entry was “inactive”.
On the same count and under the same terms, with `Nc1ccc(C(=O)Oc2ccccc2)c(O)c1` the figure was 27.5 µM (active); with `Oc1ccc(Oc2ccccc2)cc1`, 26.8 µM (active); with `NC(=O)c1ccccc1`, “inactive”.
For the molecule `COc1ccc(/C=C/S(=O)(=O)NC(=O)c2ccc(C)cc2Cl)cc1`, the Potency was 17.8 µM (active).
The same measure, in the same setting: with `C1CCN(CN2CCCCC2)CC1` the entry was “inactive”; with `CC(O)CN` (stereo not given), “inactive”.
With `c1ccc(CN(Cc2ccccc2)Cc2ccccc2)cc1`, the Potency was 31.7 µM (active).
On the same count and under the same terms, with `CCOc1ccccc1O` the entry was “inactive”.
Same read-out and setting: with `N#CCCCC(C#N)CCC#N` (stereo not given) the figure was 39.9 µM (active); with `CC(C)NC(=O)c1ccccc1N`, “inactive”.
Same read-out and setting: with `CC/C=C/CCO` the entry was “inactive”; with `C=CC(O)CCCCC` (stereo not given), “inactive”; with `O=C(O)CCc1nc2ccccc2[nH]1`, “inactive”.
As to `CCCCCCCCCCCCCCCCN`, the Potency result is “inactive”.
Turning to `CCCC1CCCC(=O)O1` (stereo not given), the Potency was 39.9 µM (active).
Same read-out and setting: the value for `CC(=O)c1ccc(Cl)c(Cl)c1Cl` was “inactive”.
For `S=c1[nH][nH]c(=S)s1`, the Potency was 20 µM (active).
With `c1ccc(-c2ccc(-c3ccccc3)cc2)cc1`, the activity change, negative = inhibition is -16.3% [at 23.6 µM].
Take `Cc1ccc(NC=O)c(C)c1`: the Potency entry is “inactive”.
